Data on 19 molecules can be found in PubChem BioAssay (NCATS).

SMILES strings stand for the structures. Inconclusive results are not listed. Values without a mark were called inactive. The source made the active and inactive calls. Calls follow the shape of the dose curve; as a rule, active = well fitted inhibition curve with a large enough effect; inconclusive = small, poorly fitted or top-dose-only effect; inactive = flat fitted curve, though single readings scatter.
% is scaled to controls: 0 for no effect and ±100 for the full control effect; potency is read from the fitted curve at half-maximal effect.

Chain of DNA repair nuclease/redox regulator APEX1 (Homo sapiens) (P27695 whole entry, looked up): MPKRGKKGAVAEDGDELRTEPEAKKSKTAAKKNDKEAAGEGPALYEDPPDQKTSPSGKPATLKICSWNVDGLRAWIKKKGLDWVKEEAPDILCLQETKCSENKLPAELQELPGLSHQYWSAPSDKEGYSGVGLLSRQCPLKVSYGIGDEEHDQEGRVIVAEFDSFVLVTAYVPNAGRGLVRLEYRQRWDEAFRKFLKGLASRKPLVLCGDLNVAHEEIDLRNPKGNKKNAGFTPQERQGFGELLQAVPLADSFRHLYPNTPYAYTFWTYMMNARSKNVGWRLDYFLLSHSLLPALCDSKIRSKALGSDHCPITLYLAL

The target in the test is DNA repair nuclease/redox regulator APEX1 (Homo sapiens) (UniProt P27695). In words: qHTS Validation Assay for Inhibitors of the Human Apurinic/apyrimidinic Endonuclease 1 (APE1) (AID 1705;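 as to activity change, negative = inhibition: TAMRA fluorescence gain over two minutes as APE1 cuts a quenched THF abasic duplex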). The note with it: purified APE1 endonuclease activity, fluorescence, titration; series mostly up to 57.1 µM; activity change, negative = inhibition: at the top concentration. An excerpt:
Assay Provider: David M. Wilson, III, National Institute on Aging, NIH
Screening Center PI: Austin, C.P.
Screening Center: NIH Chemical Genomics Center [NCGC]
The apurinic/apyrimidinic endonuclease APE1 is the primary mammalian enzyme responsible for the removal of abasic (or AP) sites in DNA and functions centrally in the base excision DNA repair (BER) pathway. […] Thus, targeting APE1 could improve the efficacy of current treatment paradigms by promoting selective sensitization or protection of diseased and normal cells, respectively.
Inhibition of APE1 activity was screened by utilizing double-stranded short substrate containing tetrahydrofuran (THF) abasic site labeled with rhodamine-type fluorophore (TAMRA) at the 5'-end and with non-fluorescent Black Hole Quencher-2 (BHQ-2) at the opposing 3'-end. An increase in the fluorescence intensity due to incision of the abasic site by APE1 was used to measure the enzyme activity.
1. Substrate: 50 nM final concentration of TAMRA/BHQ-2 substrate dispensed throughout the plate.
2. Enzyme: […] nM APE1 final concentration in columns 1, 2, 5-48. Column 1 is neutral (100% activity)
3. Control: Pintool transfer of control inhibitor NSC-13755 to column 2 of all assay plates. Two-fold, 16 pt dilution in duplicate to produce final concentrations in the […] uM - […] nM range.
3. Buffer columns in columns 3 and 4 were used as negative control (no enzyme).
Three uL of enzyme were dispensed to 1536-well Greiner black solid bottom plates. Compounds (23 nL) were transferred via Kalypsys pintool. The plates were incubated for 15 min at room temperature, and then 1 uL of substrate solution was added to start the reaction. The plates were immediately transferred into ViewLux High-throughput CCD imager (Perkin-Elmer) in order to measure the reaction progress in kinetic mode (three reads every 60 seconds) using 525 nm excitation and 598 nm emission fluorescence protocol. The fluorescence intensity difference between the third and the first time points was used to compute reaction progress.
On the technique in general: qHTS replaces the single test concentration by a dilution series.
On to `COc1ccc2[nH]cc(CCN(C)C)c2c1`, for which the “activity change, negative = inhibition” value was 7.17%. Still for that read-out and setting: as for `N#CC(C#N)=Cc1ccc([N+](=O)[O-])c(O)c1`, the figure is -3.02%; as for `N[C@@H](Cn1cc(I)c(=O)[nH]c1=O)C(=O)O`, -9.58%.

With `N[C@H](CCCCCP(=O)(O)O)C(=O)O`, the “activity change, negative = inhibition” value was -1.97%. On the same count and under the same terms, as for `CP(=O)(O)CCCN`, the figure is 0.121%; as for `COc1ccc(-n2nc(C(F)(F)F)cc2-c2ccc(Cl)cc2)cc1`, -9.55%.

For `C=CCN1CCC2(C)c3cc(O)ccc3CC1C2C` (centres undefined), the “activity change, negative = inhibition” value was 2.22%.

Consider `CC(=O)OCC1=C(C(=O)[O-])N2C(=O)[C@@H](NC(=O)CCC[C@@H](N)C(=O)[O-])[C@H]2SC1.[Zn+2]`, for which the “activity change, negative = inhibition” value was -9.88%. The same measure, in the same setting: as for `C[N+]1(C)CCc2cc3c(cc2C1C1OC(=O)c2c1ccc1c2OCO1)OCO3` (centres undefined), the figure is 7.82%; as for `NO`, 17.6%. The same measure, in the same setting: next, `C[C@@H]1O[C@@H](O[C@H]2C[C@@H](O)[C@]3(CO)[C@@H]4C(CC[C@]3(O)C2)[C@@]2(O)CC[C@H](C3=CC(=O)OC3)[C@@]2(C)C[C@H]4O)[C@H](O)[C@H](O)[C@H]1O` (some centres undefined): -2.7%; `COC(=O)c1cc2c(cn1)[nH]c1ccccc12`: -6.19%. On to `Cc1cc(O)c2c(c1)C(=O)c1cc(O)cc(O)c1C2=O`, for which the Potency was 35.5 µM (active). As for `COc1cc(CCN)ccc1O`, the “activity change, negative = inhibition” value was 9.36%. Still for that read-out and setting: as for `CN1CCc2cc(O)cc3c2C1Cc1ccc(O)c(O)c1-3` (centres undefined), the figure is -6.73%; as for `CC(O)C(C)OC(=O)[C@@H]1C[C@@H]2c3cccc4c3c(cn4C(C)C)C[C@H]2N(C)C1` (some centres undefined), 0.335%. As for `Oc1ccccc1O`, the Potency is 35.5 µM (active). In the case of `CN1CCN(c2ccc3ccccc3n2)CC1`, the “activity change, negative = inhibition” value was 1.64%.

With `O=[N+]([O-])c1ccc(O[C@@H]2O[C@H](CO)[C@@H](O)[C@H](O)[C@H]2F)c([N+](=O)[O-])c1`, the “activity change, negative = inhibition” value was -6.63%.
